PubChem BioAssay AID602144 (Vanderbilt Specialized Chemistry Center, 2011)
Values joined by “and” are separate entries in the source; they are usually repeats but may differ in a detail not shown here. Equal values may be shown once. A number with no mark means an inactive call. Active and inactive are the calls of the source. No stated cut-off is given here; in the data, active means remaining activity below about 50%; inactive means the rest.

Biological target: Phospholipase D1 (Homo sapiens) (UniProt Q13393)
Sequence (Q13393 whole entry, looked up): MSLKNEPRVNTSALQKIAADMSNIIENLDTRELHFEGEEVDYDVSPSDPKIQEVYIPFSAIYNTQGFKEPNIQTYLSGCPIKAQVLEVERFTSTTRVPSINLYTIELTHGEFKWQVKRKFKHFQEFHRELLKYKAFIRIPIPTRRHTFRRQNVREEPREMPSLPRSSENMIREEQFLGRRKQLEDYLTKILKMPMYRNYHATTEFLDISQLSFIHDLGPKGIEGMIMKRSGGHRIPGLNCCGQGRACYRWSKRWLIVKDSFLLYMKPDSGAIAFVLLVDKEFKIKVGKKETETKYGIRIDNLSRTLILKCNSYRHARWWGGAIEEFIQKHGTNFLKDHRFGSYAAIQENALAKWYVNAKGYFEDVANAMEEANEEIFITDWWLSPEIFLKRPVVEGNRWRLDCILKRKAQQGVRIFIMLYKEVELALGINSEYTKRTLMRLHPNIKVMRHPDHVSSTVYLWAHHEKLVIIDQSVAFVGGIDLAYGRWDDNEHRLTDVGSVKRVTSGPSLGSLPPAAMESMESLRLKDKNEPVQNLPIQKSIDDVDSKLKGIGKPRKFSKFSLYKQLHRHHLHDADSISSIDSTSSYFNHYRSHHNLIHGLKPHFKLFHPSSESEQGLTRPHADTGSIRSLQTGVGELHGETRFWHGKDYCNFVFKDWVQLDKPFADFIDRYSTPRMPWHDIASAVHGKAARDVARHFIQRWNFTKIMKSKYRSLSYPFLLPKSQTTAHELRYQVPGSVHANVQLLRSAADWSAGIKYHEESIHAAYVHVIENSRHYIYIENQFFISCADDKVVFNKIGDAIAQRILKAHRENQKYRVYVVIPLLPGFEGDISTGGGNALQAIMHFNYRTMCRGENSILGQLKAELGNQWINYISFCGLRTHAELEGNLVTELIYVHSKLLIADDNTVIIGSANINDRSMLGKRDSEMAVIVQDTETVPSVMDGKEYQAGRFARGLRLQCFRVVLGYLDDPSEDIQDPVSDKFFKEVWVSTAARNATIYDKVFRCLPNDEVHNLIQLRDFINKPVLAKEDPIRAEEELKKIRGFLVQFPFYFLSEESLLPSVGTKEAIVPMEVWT
Sequence (Q13393 whole entry, looked up): as above
Experiment: PLD1 inhibitors in cells, Calu-1 cells, single concentration (AID 602144);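 further: tested at 200 nM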
Conditions: cellular PLD1 activity, stronger effect = lower value

Row | Structure (SMILES) | remaining activity
1 | O=C(NCCN1CCC2(CC1)C(=O)NCN2c1cccc(F)c1)c1ccc(OC(F)(F)F)cc1 | 96.9%
2 | C[C@@H](CN1CCC2(CC1)C(=O)NCN2c1ccc(F)c(F)c1)NC(=O)c1cc2cc(F)ccc2[nH]1 | 0% (active)
3 | O=C(NCCN1CCC2(CC1)C(=O)NCN2c1cccc(F)c1)c1ccc2c(c1)C(=O)OC2=O | 102%
4 | C[C@H](CN1CCC2(CC1)C(=O)NCN2c1ccccc1)NC(=O)c1cc(Br)c(Br)o1 | 71.8%
5 | O=C(NCCN1CCC2(CC1)C(=O)NCN2c1cccc(Cl)c1)c1ccc(F)cc1 | 79.6%
6 | O=C(NCCN1CCC2(CC1)C(=O)NCN2c1ccccc1)c1ccncn1 | 124%
7 | O=C(NCCN1CCC2(CC1)C(=O)NCN2c1ccccc1)C1CCc2ccccc2C1 (stereo unspecified) | 103% and 104%
8 | CC(C)[C@@H](CN1CCC2(CC1)C(=O)NCN2c1ccccc1)NC(=O)c1ccc2ccccc2c1 | 20.7% (active)
9 | O=C(NCCN1CCC2(CC1)C(=O)NCN2c1cccc(F)c1)c1cc2cc(F)ccc2[nH]1 | 44% (active)
10 | O=C(NCCN1CCC2(CC1)C(=O)NCN2c1ccccc1)C1C[C@H]1c1ccccc1 (stereo partly specified) | 138%
11 | O=C(NCCN1CCC2(CC1)C(=O)NCN2c1ccccc1)c1cc(-c2ccccc2)no1 | 97.4%
12 | Cc1ccccc1C(=O)N(CCN1CCC2(CC1)C(=O)NCN2c1cccc(F)c1)C(=O)c1ccccc1C | 105%
13 | CC(C)[C@@H](CN1CCC2(CC1)C(=O)NCN2c1ccccc1)NC(=O)c1cc2cc(F)ccc2[nH]1 | 6.9% (active)
14 | C[C@H](CN1CCC2(CC1)C(=O)NCN2c1ccccc1)NC(=O)c1ccc(F)cc1 | 34.8% (active)
15 | O=C(NCCN1CCC2(CC1)C(=O)NCN2c1ccccc1)c1cc2cccnc2s1 | 51.1%
16 | C[C@@H](CN1CCC2(CC1)C(=O)NCN2c1ccc(F)c(F)c1)NC(=O)c1cnc2ccccc2c1 | 5.04% (active)
17 | O=C(NCCN1CCC2(CC1)C(=O)NCN2c1ccc(F)cc1)c1ccc(F)cc1 | 78.2%
18 | NC1(CN2CCC3(CC2)C(=O)NCN3c2ccccc2)CCCC1 (tested in a mixture with another compound) | 85.3%

Row | Structure (SMILES) | remaining activity
19 | O=C(NCCN1CCC2(CC1)C(=O)NCN2c1ccc(F)c(F)c1)c1ccc(Cl)cc1 | 94.9%
20 | O=C(NCCN1CCC2(CC1)C(=O)NCN2c1cccc(Cl)c1)c1ccc2ccccc2c1 | 57.3%
21 | CC1(C)C(C(=O)NCCN2CCC3(CC2)C(=O)NCN3c2ccccc2)C1(C)C | 104%
22 | O=C(c1cnc2ccccc2c1)N1CCC[C@@H]1CN1CCC2(CC1)C(=O)NCN2c1ccccc1 | 107%
23 | O=C(NCCN1CCC2(CC1)C(=O)NCN2c1cccc(F)c1)c1cnc2ccccc2c1 | 79%
24 | O=C(NCCN1CCC2(CC1)C(=O)NCN2c1cccc(F)c1)c1ccc(Cl)cc1Cl | 110%
25 | O=C(NCCN1CCC2(CC1)C(=O)NCN2c1cccc(F)c1)C1CCCCC1 | 102%
26 | O=C(NCCN1CCC2(CC1)C(=O)NCN2c1cccc(F)c1)c1ccc(F)nc1 | 117%
27 | CN1CN(c2ccccc2)C2(CCN(CCNC(=O)c3ccc4ccccc4c3)CC2)C1=O | 97.9%
28 | O=C(NCCCCCCN1CCC2(CC1)C(=O)NCN2c1ccccc1)c1ccc2ccccc2c1 | 131%
29 | O=C(NCCN1CCC2(CC1)C(=O)NCN2c1cccc(Cl)c1)c1cc2cc(F)ccc2[nH]1 | 58%
30 | O=C(NCCN1CCC2(CC1)C(=O)NCN2c1cccc(Cl)c1)c1cnc2ccccc2c1 | 55.4%
31 | O=C(NCCN1CCC2(CC1)C(=O)NCN2c1ccc(F)cc1)c1ccc2cc(F)ccc2c1 | 94.6%
32 | O=C(NCCN1CCC2(CC1)C(=O)NCN2c1ccc(Br)cc1)c1cnc2ccccc2c1 | 94.1%
33 | O=C(NCCN1CCC2(CC1)C(=O)NCN2c1ccc(F)cc1)c1ccc2ccccc2c1 | 75.2%
34 | O=C(c1ccc2ccccc2c1)N1CC(N2CCC(n3c(=O)[nH]c4ccccc43)CC2)C1 | 108%
35 | C[C@@H](CN1CCC2(CC1)C(=O)NCN2c1ccc(F)c(F)c1)NC(=O)c1ccc(Cl)cc1 | 6.51% (active)
36 | C[C@@H](CN1CCC2(CC1)C(=O)NCN2c1ccc(F)c(F)c1)NC(=O)c1ccc(F)cc1 | 22.8% (active)
